IkB signaling: inhibitors of IkB signaling in ABC-DLBCL cells; ABC-DLBCL IkBa-CBG/CBR dual luciferase ratio, 4 h; response scale: scaled: untreated 0%, proteasome inhibitor 100%; Potency, µM (titrated, usually from 57.1 µM), inactives show at the top dose IkBa stabilization activation; hit rate 0.04% among 110,000; AID 445; active means well fitted curve in the direction sought with a large enough effect in the signal ratio, not every such curve was filed as active; inconclusive means small, poorly fitted or top-dose-only effect, or a change in a side signal; the % refers to the signal ratio;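 further: the direction sought is a rising ratio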
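In this assay, an IκBα–CBG68 fusion accumulates when IKK-driven degradation is blocked; native CBR normalizes for cell number. OCI-Ly3 cells were treated 4 h with compound and doxycycline, then green and red light read after Chroma-Glo addition.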
Imprint erasure: inducers of genomic imprint erasure in mouse ES cells; mouse ES Peg3-LacZ reporter, beta-gal luminescence, 40 h; Potency, µM (top dose mostly 60.7 µM), without a hit: at the highest dose activity change, positive = activation, actives largely listed as activators; hit rate 0.02% among 110,000; AID 1948
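Gelatin-coated wells received 300 freshly trypsinized female ES cells with a Peg3LacZ-Neo reporter on the maternal allele, then incubated 40 hours at 37C. BetaGlo was added for 5 minutes at room temperature before a single luminescence read.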
p53ts 32C tox: kills p53ts cells at the permissive temperature; H1299-p53A138V at 32C, ATP luminescence viability, 24 h; Potency, µM (titrated, usually from 46.1 µM), for inactives: at the top dose activity change, negative = cytotoxicity, usual class: cytotoxic; hit rate 0.93% among 130,000;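 further: 0% = DMSO and -100% = full killing by reference compound; nearly all actives have a fitted effect of over 55% in size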
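H1299-p53 A138V cells (temperature-sensitive p53) exposed 24 h to up to 46 uM compound at 32C, where p53 is wild-type in conformation. Viability read as ATP luminescence and normalised to DMSO and 100 uM tamoxifen. AC50 fitted with the Hill equation.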
p53ts 39C tox: p53ts cell cytotoxicity, nonpermissive temperature; AID 902; hit rate 1.5% among 130,000; Potency, µM (titrated, usually from 46.1 µM), inactives show top-dose activity change, negative = cell killing, usual class: cytotoxic; H1299-p53A138V viability at 39C, ATP luminescence, 24 h; further: on the % scale 0 is the no-effect control and ±100 the full control effect; nearly all actives have a fitted effect of over 55% in size
* hit, by the source's call; ? = inconclusive; . = not tested or not shown; [ ] = another dose, or the depositor's remark. Compounds with a hit are over-represented: about 1.8% of the library has one in this group of screens. Unless noted, the call rests on the fitted dose curve; in most records, active means well fitted curve in the direction sought with a large enough effect; inconclusive means small, poorly fitted or top-dose-only effect, or another doubt; inactive means no such curve, though single readings can be large; an effect the other way counts as inactive or inconclusive. Potency means the concentration at half of the fitted maximal effect.

SMILES	IkB signaling	Imprint erasure	p53ts 32C tox	p53ts 39C tox
Cc1ccc(NC(=O)N(Cc2cn(C)c3ccccc23)C2CCCCC2)cc1C	?	-14%[10.9 µM]	?	13µM*
Clc1ccc(CSc2nc3ncccc3[nH]2)cc1	-2%	-28%[10.9 µM]	13µM*	10µM*
CCn1cc(C(=O)N2CCN(c3ccc(OC)cc3)CC2)c(=O)c2cc(S(=O)(=O)N(C)C3CCCCC3)ccc21	-1%	21%[10.9 µM]	10%	-12%
Cc1ccccc1OCCCn1c(CCNC(=O)C2CCCCC2)nc2ccccc21	?	-9%[10.9 µM]	-11%	16µM*
O=C(Nc1ccccn1)c1ccc2ccccc2n1	?	-83%	16µM*	16µM*
Cc1ccc(Cn2c(C)c3cnn(CC(=O)N4CCN(c5ccc(F)cc5)CC4)c(=O)c3c2C)cc1	2%	-13%[10.9 µM]	1%	-15%
c1cncc(-c2nc(NCc3cccs3)c3ccccc3n2)c1	-2%[11.4 µM]	-4%	0%	-21%
CC(C)c1ccc(C2N=C(N)Nc3nc4ccccc4n32)cc1 (stereo not drawn)	?	-6%[10.9 µM]	2%	10µM*
CC(C)CN(CC(C)C)c1nc(-c2ccc(Cl)cc2)nc2ccccc12	?	6%[10.9 µM]	5%	-7%
Oc1cccc(-c2nc3ccccc3s2)c1	6%	-83%	7.9µM*	10µM*
C=CS(=O)(=O)c1ccc(Oc2ccc(S(=O)(=O)C=C)cc2)cc1	?	-23%	-84%	10µM*
CC(=O)c1c(C)[nH]c(C(=O)NCc2ccccn2)c1C	1%	-13%	-19%	-12%
O=C(Nc1ccc(Br)cc1F)N1CCC(CN2CCCC2)CC1	.	.	-4%	.
CO[C@@H]1COC(=O)[C@H](C)NC(=O)C/C=C\[C@@H](C)[C@H](OC)COC(=O)[C@H](C)NC(=O)C/C=C\[C@H]1C	.	.	5%[9.22 µM]	13%[9.22 µM]
COc1ccc(CCN2CCC(CNC(=O)c3cnn(-c4cccc(Cl)c4)c3C3CCN(C(=O)OC(C)(C)C)CC3)CC2)cc1	?	-3%[10.9 µM]	?	?
CC1CCn2c(nc3cc(C(=O)NCCc4ccccc4)ccc32)C1 (stereo not drawn)	-2%	-13%[10.9 µM]	16µM*	?
Cc1ccc(-n2c(C)cc(C(=O)CSc3nncs3)c2C)cc1	?	-28%	13µM*	?
CSCc1nnc(NC(=O)c2ccc(S(=O)(=O)N(CC(C)C)CC(C)C)cc2)o1	0%	-24%	-4%	13µM*
CCOc1cccc2sc(N(Cc3cccnc3)C(=O)c3ccc(C#N)cc3)nc12	?	11%[10.9 µM]	-8%	-19%
Cc1oc(-c2nc3ccccc3n2C)cc1C(=O)c1ccccc1	?	-94%	5µM*	4µM*
O=C(Nc1cc2c(cc1C(=O)c1ccccc1)OCCO2)c1ccc(Br)cc1	6%	-17%[10.9 µM]	-6%	20µM*
COC(=O)c1ccc(NC(=O)c2c(NCc3ccc(C)o3)sc3c2CCCC3)cc1	?	-14%[10.9 µM]	-17%	4%
Cn1c(NC(=O)c2cc(-c3ccc4c(c3)OCO4)nc3ccccc23)cc(=O)n(C)c1=O	0%	-10%	16µM*	13µM*
CCCCn1c(CN2CCOCC2)nc2c1c(=O)n(C)c(=O)n2C	?	-37%	?	4µM*
CCCCN(C)S(=O)(=O)c1ccc(C(=O)Nc2nnc(CSC)o2)cc1	1%	-24%	-21%	10µM*
SMILES	IkB signaling	Imprint erasure	p53ts 32C tox	p53ts 39C tox
O=C(Nc1ccc2c(c1)OCO2)c1ccc(Br)s1	?	-46%	13µM*	?
COc1ccc2c(c1OC)C(=O)N1c3cccc(Cl)c3C(=O)OC21 (stereo not drawn)	-1%	-3%	11%	1%
Cc1c(C(=O)Nc2ccc(Br)cc2F)sc2ncnc(N(C)C3CCCCC3)c12	?	-11%[10.9 µM]	0%	-6%
CCCCN1C(=O)/C(=C2\SC(N3CCCCC3)=NC2=O)c2ccccc21	?	-28%	13µM*	16µM*
O=C(/C=C/c1ccc(OCc2ccccc2)cc1)c1cccs1	.	-19%	?	4%
CCOC(=O)CSc1nc2c(c(=O)n1-c1ccc(OCC)cc1)SCC2	0%	-7%	10%	-3%
Cc1ccc(Nc2c(-c3ccc(N4CCOCC4)cc3)nc3ncccn23)cc1	-2%	?	2%	-19%
